ABHD5 PLIN5 PPI – ABHD5-PLIN5 protein interaction inhibition | Split G. princeps luciferase complementation, luminescence, 4 h | 360,000 compounds, 0.78% hits | Q00G26+Q8WTS1 | AID 602281 | inhibition, % at 4 µM;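 active = inhibition above the mean inhibition across every tested compound plus 3 SD, cut at about 22% in these data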;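 note: 0% = DMSO only wells and the 100% control is not disclosed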
Target sequence (Q00G26 whole entry, looked up): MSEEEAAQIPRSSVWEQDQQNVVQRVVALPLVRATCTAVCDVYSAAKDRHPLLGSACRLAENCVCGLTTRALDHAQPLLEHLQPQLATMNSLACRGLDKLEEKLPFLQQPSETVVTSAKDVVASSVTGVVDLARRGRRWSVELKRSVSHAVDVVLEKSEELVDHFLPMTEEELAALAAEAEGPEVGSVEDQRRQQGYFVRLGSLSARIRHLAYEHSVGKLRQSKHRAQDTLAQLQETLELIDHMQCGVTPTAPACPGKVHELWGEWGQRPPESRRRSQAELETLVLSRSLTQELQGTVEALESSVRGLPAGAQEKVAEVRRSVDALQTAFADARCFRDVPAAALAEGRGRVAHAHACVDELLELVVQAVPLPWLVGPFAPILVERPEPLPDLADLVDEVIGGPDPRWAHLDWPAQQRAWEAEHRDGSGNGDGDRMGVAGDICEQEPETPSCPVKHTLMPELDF
Target sequence (Q8WTS1 whole entry, looked up): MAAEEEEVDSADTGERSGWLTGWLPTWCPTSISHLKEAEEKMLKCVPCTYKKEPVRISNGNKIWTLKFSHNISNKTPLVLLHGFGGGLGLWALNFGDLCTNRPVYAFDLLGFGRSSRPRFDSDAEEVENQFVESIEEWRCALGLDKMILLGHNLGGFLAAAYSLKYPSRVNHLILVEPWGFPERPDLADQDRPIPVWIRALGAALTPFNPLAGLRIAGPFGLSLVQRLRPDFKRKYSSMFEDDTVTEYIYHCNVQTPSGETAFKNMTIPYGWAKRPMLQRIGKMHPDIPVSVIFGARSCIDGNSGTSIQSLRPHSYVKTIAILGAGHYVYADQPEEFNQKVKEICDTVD
TLR4-MyD88 BLA – TLR4-MyD88 interaction inhibition in cells. AID 861. HeLa CL3-4 TLR4/MyD88 BLA complementation, FRET ratio. 200,000 compounds, 0.18% hits. O00206+Q99836. inhibition, % at 8.4 µM; in the data active = inhibition above about 25%;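 note: 0% = vehicle and 100% = reference inhibitor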
NTR1 ag – agonists of human neurotensin receptor NTR1 | P30989 | 330,000 compounds, 0.17% hits | activation, % at 20 µM | NTR1-U2OS beta-arrestin-GFP spot imaging, agonist mode;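 active = activation at or above 40% of the spot to cytoplasm intensity ratio, with at least 20 cells analyzed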;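 note: 0% = DMSO without peptide and 100% = 100 nM NTR1 peptide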
TLR9-MyD88 block – TLR9-MyD88 interaction inhibition | inhibition, % at 4.98 µM | AID 504734 | Q9NR96+Q99836 | CHO BLA complementation TLR9-MyD88, CCF4 FRET ratio | 340,000 compounds, 0.21% hits;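 active = inhibition above the mean over all tested compounds plus 3 SD, cut at about 21% in these data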;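 note: 0% = DMSO only wells and 100% = clavulanate BLA inhibitor control wells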
NOD2-RIPK2 inh – inhibitors of human NOD2-RIPK2 interaction; 360,000 compounds, 0.38% hits; AID 624267; CHO BLA complementation NOD2-RIPK2, CCF4 ratio; inhibition, % at 4.98 µM; O43353; in the data active = inhibition above about 21%;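 note: 0% = vehicle only and 100% = reference blocker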
B2AR ag – activates human beta-2 adrenergic receptor causing internalization; P07550; Am2.2-beta2AR cells, FAP receptor internalization, flow cytometry; 340,000 compounds, 0.43% hits; response, % (test concentration not listed);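 active = response above a set limit, near 3 SD of response in nonfluorescent compounds, cut at about 42% in these data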
TLR9-MyD88 cf – confirmation of human TLR9-MyD88 binding inhibitors. 680 compounds, 51% hits. inhibition, % at 4.98 µM. shares compounds with TLR9-MyD88 block. CHO TLR9/MyD88 BLA complementation, CCF4 FRET ratio;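 active = mean inhibition across three repeats above about 21% taken from the earlier screen, limit read from the data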;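 note: blue over green emission ratio reports constitutive TLR9 MyD88 association via BLA complementation; 0% = DMSO vehicle wells and 100% = clavulanate BLA inhibitor wells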
BLA counter-1 – counter-screen for TLR9-MyD88 inhibitors: non-selective beta-lactamase inhibitors; CHO-BLA cells, CCF4 FRET ratio, BLA reporter; 680 compounds, 7% hits; inhibition, % at 4.98 µM; shares compounds with TLR9-MyD88 block;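 active = mean inhibition above a 50% cutoff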;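 note: counterscreen of TLR9-MyD88 hits on CMV-driven BLA in CHO-K1 cells; 0% = DMSO alone and 100% = clavulanate blocking BLA; higher means less blue over green ratio so more BLA blockade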
TLR9 CHO tox – counter-screen for TLR9-MyD88 inhibitors: cytotoxicity in CHO cells; shares compounds with TLR9-MyD88 block; AID 588336; inhibition, % at 4.98 µM; 680 compounds, 39% hits; luminescence; in the data active = inhibition above about 11%
ABHD5-PLIN5 conf – ABHD5-PLIN5 interaction inhibition, confirmed; biochemical ABHD5-PLIN5 interaction, luminescence; shares compounds with ABHD5 PLIN5 PPI; 2,200 compounds, 67% hits; inhibition, % at 4 µM; in the data active = inhibition above about 23%;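 note: 0% = DMSO vehicle wells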
HNF4 split-luc – counter-screen for ABHD5-PLIN5 inhibitors: HNF4 split-luciferase; HNF4 dimerization, luminescence, biochemical; 2,200 compounds, 77% hits; shares compounds with ABHD5 PLIN5 PPI; inhibition, % at 4 µM;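 active = mean inhibition across replicate wells exceeding the computed hit threshold, cut at about 13% in these data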;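 note: light from luciferase halves that rejoin when HNF4 fusion proteins dimerize; 0% = DMSO only wells and the 100% control is not given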
NOD2-RIPK2 conf – confirmation of human NOD2-RIPK2 interaction inhibitors; shares compounds with NOD2-RIPK2 inh; CHO cells, NOD2-RIPK2 BLA complementation, CCF4 FRET; inhibition, % at 4.98 µM; 1,200 compounds, 70% hits; AID 624370;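 active = mean inhibition across replicates above a set limit taken from the earlier primary screen, cut at about 21% in these data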;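 note: 0% = DMSO-only wells and the high end = clavulanate BLA-blocked wells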
BLA counter-2 – hits BLA reporter in NOD2-RIPK2 inhibitor counterscreen; shares compounds with NOD2-RIPK2 inh; CHO BLA reporter, CCF4 FRET ratio; inhibition, % at 4.98 µM; 1,200 compounds, 57% hits; AID 624371;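 active = mean inhibition above the low-control mean inhibition plus three low-control SD, cut at about 11% in these data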;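 note: 0% = DMSO only wells and 100% = clavulanate high control wells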
* = called active by the depositor; / = no result given. Sampled rows, rich in hits. Any-hit rate of the full collection: about 1.5%.

SMILES	ABHD5 PLIN5 PPI	TLR4-MyD88 BLA	NTR1 ag	TLR9-MyD88 block	NOD2-RIPK2 inh	B2AR ag	ABHD5-PLIN5 conf	HNF4 split-luc	others
CC(C)CNC(=O)COC(=O)c1c2c(nc3ccccc13)/C(=C\c1cccs1)CC2	-2	/	/	30*	47*	-5	/	/	TLR9-MyD88 cf=46*;BLA counter-1=54*;TLR9 CHO tox=12*;NOD2-RIPK2 conf=70*;BLA counter-2=77*
CCOc1ccc(C(c2c(O)nc(SC)[nH]c2=O)c2c(O)nc(SC)[nH]c2=O)cc1	34*	/	0	/	0	2	83*	77*
CCc1nc2ccc(C(=O)Nc3cccc(OC)c3)cn2c1N(CC)Cc1cccc(Br)c1	-11	/	/	/	0	/	/	/
CCOC(=O)[C@]12CCC=C1N(Cc1ccco1)C(=O)[C@H](CC(=O)NCC1CCCCC1)C2	1	/	/	/	-2	/	/	/
COc1cc(/C=C2\Oc3cc(O)ccc3C2=O)ccc1O	4	/	-1	31*	44*	-85	/	/	TLR9-MyD88 cf=15;BLA counter-1=19;TLR9 CHO tox=-2;NOD2-RIPK2 conf=43*;BLA counter-2=47*
Cc1ccccc1CS(=O)(=O)c1nnc([C@H](CC(C)C)NC(=O)OC(C)(C)C)o1	45*	11	20	0	26*	64*	69*	90*	NOD2-RIPK2 conf=42*;BLA counter-2=-5
NC(N)=N/N=C/c1ccc(OCc2ccccc2)cc1	4	14	14	3	4	25	/	/
Cc1ccc2cccc(OC(=O)c3c(F)cccc3Cl)c2n1	-11	/	/	/	-2	/	/	/
CC(NC(=O)/C(C#N)=C/c1ccc([N+](=O)[O-])o1)c1ccccc1 (centres undefined)	29*	/	-1	21*	52*	18	/	/	TLR9-MyD88 cf=36*;BLA counter-1=19;TLR9 CHO tox=99*;NOD2-RIPK2 conf=51*;BLA counter-2=34*
O=C(/C(=C/c1ccccc1)n1cncn1)c1ccc(Cl)cc1Cl	33*	-2	4	0	-3	21	90*	57*
O=C(O)C1CC(c2ccccc2)=Nc2ccccc2S1 (centres undefined)	-5	/	3	-1	-6	-4	/	/
O=C(CSc1ccc(Cl)cc1)Nc1cc(-c2nc3ncccc3o2)ccc1Cl	/	-5	14	/	/	/	/	/
CCOC(=O)c1sc(-c2ccc(C(F)(F)F)cc2)nc1O	0	/	0	28*	25*	8	/	/	TLR9-MyD88 cf=14;BLA counter-1=18;TLR9 CHO tox=0;NOD2-RIPK2 conf=65*;BLA counter-2=67*
CC1CCCCN1Cc1c(O)ccc2c(=O)c(-c3nc4ccccc4s3)c(N)oc12 (centres undefined)	29*	-1	2	-4	-2	7	7	8
Cc1ccc(S(=O)(=O)N2CCN(CC(=O)N/N=C\c3ccc(Cl)c([N+](=O)[O-])c3)CC2)cc1	0	-7	2	5	12	5	/	/
CN(C)/C=C1\C(=O)ON=C1c1ccccc1	6	-2	2	-3	-5	10	/	/
CCN1/C(=C/c2ccc3ccccc3[n+]2CC)C=Cc2ccccc21	41*	6	3	0	7	-771	55*	53*
Clc1ccc2nc(N3CCNCC3)nc(-c3ccccc3)c2c1	18	19	6	24*	37*	16	/	/	TLR9-MyD88 cf=16;BLA counter-1=29;TLR9 CHO tox=-1;NOD2-RIPK2 conf=38*;BLA counter-2=52*
CCc1nc2ccc(C(=O)NCC3CCCCC3)cn2c1N(C)Cc1ccc(OC)cc1	-1	/	/	/	-3	/	/	/
COc1ccc(-c2cc(NC(C)=O)c3ncc(-c4ccc(F)cc4)n3c2)cc1OC	9	/	/	/	0	/	/	/
CCOC(=O)C1(C)CCCCCN1C(=O)/C=C/c1ccccc1 (centres undefined)	1	/	/	/	-2	/	/	/
CCCCCCCCCCCCCCCC[n+]1cccc2ccccc21	35*	13	1	-6	3	28	16	-3
O=C(/C=C/c1ccc2c(c1)OCO2)NCCSCc1ccc(Cl)cc1	-4	-7	1	9	13	-2	/	/
CCCc1nnc(NC(=O)c2nc(S(=O)(=O)Cc3ccc(C)cc3)ncc2Cl)s1	44*	/	0	10	32*	17	77*	53*	NOD2-RIPK2 conf=30*;BLA counter-2=18*
CC(C)(C)c1ccc(C2=CC(c3ccccc3F)n3ncnc3N2)cc1 (centres undefined)	-13	/	2	22*	15	16	/	/	TLR9-MyD88 cf=-4;BLA counter-1=-8;TLR9 CHO tox=5
SMILES	ABHD5 PLIN5 PPI	TLR4-MyD88 BLA	NTR1 ag	TLR9-MyD88 block	NOD2-RIPK2 inh	B2AR ag	ABHD5-PLIN5 conf	HNF4 split-luc	others
Cc1ncsc1C(=O)N1N=C2/C(=C/c3ccccc3)CCCC2C1c1ccccc1 (centres undefined)	1	-10	12	-5	3	7	/	/
CCN1CCN(C(=O)CCCCCn2c(=O)[nH]c3cc(C(=O)OC)ccc3c2=O)CC1	1	6	-1	-1	-4	1	/	/
O=C(OCn1ncc(Cl)c(Cl)c1=O)c1ccccc1Cl	7	16	/	31*	54*	40	/	/	TLR9-MyD88 cf=28*;BLA counter-1=23;TLR9 CHO tox=99*
CC(C)(C)n1nnnc1C(c1cc2ccccc2o1)N1CCN(C(=O)OCc2ccccc2)CC1 (centres undefined)	5	/	/	/	-8	/	/	/
C=CCCCCCCCCc1nc(SCC(=O)O)n[nH]1	0	/	1	32*	1	2	/	/	TLR9-MyD88 cf=-5;BLA counter-1=-1;TLR9 CHO tox=1
COc1cccc(C2CC(=O)Nc3c2c(=O)n(C)c(=O)n3C)c1OC (centres undefined)	8	-15	4	24*	-9	14	/	/	TLR9-MyD88 cf=-2;BLA counter-1=-3;TLR9 CHO tox=-5
NC(=O)c1c(NC(=O)CSc2nnc(Cc3ccccc3)n2Cc2ccco2)sc2c1CCC2	-5	-5	11	-2	-1	-5	/	/
Fc1ccccc1N1CCN(Cc2cc(-c3ccccc3)on2)CC1	-6	/	0	21*	8	-2	/	/	TLR9-MyD88 cf=1;BLA counter-1=3;TLR9 CHO tox=4
COc1ccc(CNC(=O)c2cc(-c3ccc(OC)c(OC)c3)on2)cc1	-6	-5	1	23*	-4	3	/	/	TLR9-MyD88 cf=1;BLA counter-1=0;TLR9 CHO tox=-4
Cc1nnc(N2C(=O)c3cccc4c([N+](=O)[O-])ccc(c34)C2=O)s1	8	/	6	80*	91*	25	/	/	TLR9-MyD88 cf=67*;BLA counter-1=84*;TLR9 CHO tox=58*;NOD2-RIPK2 conf=93*;BLA counter-2=87*

Assay outcomes from PubChem.
